Test results reported in PubChem BioAssay.
Several values for one entry are separate records, joined by “and”; a condition that tells them apart may be missing. Equal values may be shown once. Activity calls are given as the source filed them.

Tests used:
[1] = test system: Plasmodium falciparum Sir2 (PF13_0152, Sir2A); assay: pfSir2 binders on small-molecule microarrays, primary screen, biochemical, small-molecule microarray, 635 nm fluorescence (AID 1098); conditions: small-molecule microarray binding, fluorescence 635 nm; higher = more signal;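 note: score merges spot fluorescence intensity with its signal-to-noise ratio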
[2] = small-molecule microarray binders of probe aDKK1, primary screen, biochemical, biotinylated probe, 635/667 nm fluorescence (AID 1099); conditions: higher = more signal;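 note: score merges 667nm spot fluorescence with signal to noise across triplicate slides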
[3] = small-molecule microarray binders of probe aCHRDL2, primary screen, biochemical, biotinylated probe, 635/667 nm fluorescence (AID 1100); conditions: higher = more signal
[4] = splicing luciferase reporter signal modulators, primary screen, spliceosome inhibition project, cell-based, HEK293, splice +/- reporter (AID 1101); conditions: luminescence, 24 h, higher = more signal, called active from +8 up or from −8 down;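 note: HEK293 cells carrying a splicing-competent luciferase reporter gene; test concentration not given here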
[5] = target: Fibroblast growth factor 10 (Homo sapiens) (UniProt O15520); assay: FGF10 binders on small-molecule microarrays, primary screen, biochemical, small-molecule microarray, 635 nm fluorescence (AID 1102); conditions: FGF10 binding, fluorescence 635 nm, higher = more signal
[6] = test system: glycogen synthase kinase-3 (GSK3A per assay name; protocol says GSK3B); assay: GSK3 binders on small-molecule microarrays, primary screen, biochemical, small-molecule microarray, 635 nm fluorescence, GSK3A (AID 1103); conditions: small-molecule microarray binding, fluorescence 635 nm; higher = more signal; note: the record names both GSK3A and GSK3B
[7] = target: Epidermal growth factor receptor (Homo sapiens) (UniProt P00533); assay: EGFR binders on small-molecule microarrays, primary screen, biochemical, small-molecule microarray, 635 nm fluorescence (AID 1104); conditions: EGFR binding, higher = more signal;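 note: score merges 667 nm emission intensity with spot signal to noise over triplicate slides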
[8] = target: Follistatin-related protein 3 (Homo sapiens) (UniProt O95633); assay: FSTL3 binders on small-molecule microarrays, primary screen, biochemical, small-molecule microarray, 635 nm fluorescence (AID 1105); conditions: FSTL3 binding, higher = more signal;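 note: score merges emission near 667 nm and signal to noise per printed spot across three slides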
[9] = target: Dickkopf-related protein 1 (Homo sapiens) (UniProt O94907); assay: DKK1 binders on small-molecule microarrays, primary screen, biochemical, small-molecule microarray, 635 nm fluorescence scan (AID 1106); conditions: DKK1 binding, higher = more signal;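 note: score merges emission near 667 nm with signal to noise over three replicate slides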
[10] = test system: Inhibin beta A chain (activin A); assay: INHBA (activin A) binders on microarrays, primary screen, biochemical, small-molecule microarray, 635 nm fluorescence scan (AID 1107); conditions: small-molecule microarray binding, higher = more signal;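 note: mouse activin A protein probed at 4.33 µg/mL on printed slides; score merges bound-protein fluorescence near 667 nm with spot signal-to-noise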
[11] = test system: Human papillomavirus type 1a protein E7 (residues 44-93); assay: HPV1a E7 fragment binders on microarrays, primary screen, biochemical, small-molecule microarray, residues 44-93, 635 nm fluorescence (AID 1108); conditions: small-molecule microarray binding, fluorescence 635 nm; higher = more signal;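 note: E7 fragment applied at 1 µg/mL in TBST for 1 h at 4 C; score combines spot fluorescence with its signal to noise ratio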
[12] = modulators of HCV replicon luciferase signal, primary screen, HCV replication inhibitor project, Huh7 cells, luciferase reporter (AID 1109); conditions: 48 h, higher = more signal;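 note: huh7 hepatoma cells harbouring a luciferase neomycin HCV replicon reporter; luciferase luminescence as measure of HCV replicon replication; test concentration not given here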
[13] = target: Left-right determination factor 2 (Homo sapiens) (UniProt O00292); assay: LEFTY2 binders on small-molecule microarrays, primary screen, biochemical, small-molecule microarray, 635 nm fluorescence scan (AID 1110); conditions: LEFTY2 binding, higher = more signal
[14] = target: Calmodulin-1 (Homo sapiens) (UniProt P0DP23); assay: CALM1 binders on microarrays, EGTA buffer, profiling panel, biochemical, small-molecule microarray, Cy5-labelled CALM1 (AID 1111); conditions: Cy5-CALM1 binding fluorescence, higher = more signal;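 note: labelled calmodulin applied in Tris saline Tween buffer holding calcium plus EGTA and DTT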
[15] = target: Calmodulin-1 (Homo sapiens) (UniProt P0DP23); assay: calcium-bound CALM1 binders on microarrays, profiling panel, artefact control for SMM control-protein annotation, biochemical, small-molecule microarray, Cy5-labelled CALM1, plus calcium (AID 1112); conditions: Cy5-CALM1 binding fluorescence, higher = more signal;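 note: score merges spot fluorescence with signal to noise from triplicate slides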
[16] = small-molecule microarray binders of probe aWnt5a, primary screen, biochemical, biotinylated probe, 635/667 nm fluorescence (AID 1113); conditions: higher = more signal;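 note: score merges 667 nm fluorescence intensity with signal-to-noise per printed feature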
[17] = small-molecule microarray binders of probe aShh, primary screen, biochemical, biotinylated probe, 635/667 nm fluorescence (AID 1114); conditions: higher = more signal;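 note: probe is biotin-labelled aShh protein from a stem cell growth factor screen; measures binding of labelled protein to compounds printed on the slide; score merges feature fluorescence at 667 nm with signal-to-noise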
[18] = small-molecule microarray binders of probe aNog, primary screen, biochemical, biotinylated probe, 635/667 nm fluorescence (AID 1115); conditions: higher = more signal;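 note: probe is biotinylated aNog protein used at 0.15 µg/mL for 1 h at 4 C; z-score combines 667 nm fluorescence of each spot with its signal to noise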
[19] = target: Torsin-1A-interacting protein 1 (Homo sapiens) (UniProt Q5JTV8); assay: LAP1 binders from COS7 cell lysate, primary screen, small-molecule microarray, 635/667 nm fluorescence (AID 1116); conditions: COS7-hLAP1 lysate binding, 635 nm fluorescence, higher = more signal
[20] = target: Alpha-bungarotoxin (Bungarus multicinctus) (UniProt P60615); assay: alpha-bungarotoxin binders on microarray, profiling panel, artefact control for SMM control protein annotation, biochemical, small-molecule microarray, Alexa647 label, 635/667 nm fluorescence (AID 1117); conditions: alpha-BTX-A647 binding fluorescence, higher = more signal
Chain of Alpha-bungarotoxin (Bungarus multicinctus) (P60615 whole entry, looked up): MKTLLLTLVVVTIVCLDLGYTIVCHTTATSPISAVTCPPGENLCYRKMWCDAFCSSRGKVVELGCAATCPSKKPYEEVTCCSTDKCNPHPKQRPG

Chain of Fibroblast growth factor 10 (Homo sapiens) (O15520 whole entry, looked up): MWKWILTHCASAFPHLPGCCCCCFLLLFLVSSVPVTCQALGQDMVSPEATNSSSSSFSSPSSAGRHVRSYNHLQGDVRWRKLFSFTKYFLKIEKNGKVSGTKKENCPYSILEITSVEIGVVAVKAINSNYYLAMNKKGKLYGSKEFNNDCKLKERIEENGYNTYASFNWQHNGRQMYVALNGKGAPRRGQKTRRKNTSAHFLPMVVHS
Chain of Epidermal growth factor receptor (Homo sapiens) (P00533 whole entry, looked up): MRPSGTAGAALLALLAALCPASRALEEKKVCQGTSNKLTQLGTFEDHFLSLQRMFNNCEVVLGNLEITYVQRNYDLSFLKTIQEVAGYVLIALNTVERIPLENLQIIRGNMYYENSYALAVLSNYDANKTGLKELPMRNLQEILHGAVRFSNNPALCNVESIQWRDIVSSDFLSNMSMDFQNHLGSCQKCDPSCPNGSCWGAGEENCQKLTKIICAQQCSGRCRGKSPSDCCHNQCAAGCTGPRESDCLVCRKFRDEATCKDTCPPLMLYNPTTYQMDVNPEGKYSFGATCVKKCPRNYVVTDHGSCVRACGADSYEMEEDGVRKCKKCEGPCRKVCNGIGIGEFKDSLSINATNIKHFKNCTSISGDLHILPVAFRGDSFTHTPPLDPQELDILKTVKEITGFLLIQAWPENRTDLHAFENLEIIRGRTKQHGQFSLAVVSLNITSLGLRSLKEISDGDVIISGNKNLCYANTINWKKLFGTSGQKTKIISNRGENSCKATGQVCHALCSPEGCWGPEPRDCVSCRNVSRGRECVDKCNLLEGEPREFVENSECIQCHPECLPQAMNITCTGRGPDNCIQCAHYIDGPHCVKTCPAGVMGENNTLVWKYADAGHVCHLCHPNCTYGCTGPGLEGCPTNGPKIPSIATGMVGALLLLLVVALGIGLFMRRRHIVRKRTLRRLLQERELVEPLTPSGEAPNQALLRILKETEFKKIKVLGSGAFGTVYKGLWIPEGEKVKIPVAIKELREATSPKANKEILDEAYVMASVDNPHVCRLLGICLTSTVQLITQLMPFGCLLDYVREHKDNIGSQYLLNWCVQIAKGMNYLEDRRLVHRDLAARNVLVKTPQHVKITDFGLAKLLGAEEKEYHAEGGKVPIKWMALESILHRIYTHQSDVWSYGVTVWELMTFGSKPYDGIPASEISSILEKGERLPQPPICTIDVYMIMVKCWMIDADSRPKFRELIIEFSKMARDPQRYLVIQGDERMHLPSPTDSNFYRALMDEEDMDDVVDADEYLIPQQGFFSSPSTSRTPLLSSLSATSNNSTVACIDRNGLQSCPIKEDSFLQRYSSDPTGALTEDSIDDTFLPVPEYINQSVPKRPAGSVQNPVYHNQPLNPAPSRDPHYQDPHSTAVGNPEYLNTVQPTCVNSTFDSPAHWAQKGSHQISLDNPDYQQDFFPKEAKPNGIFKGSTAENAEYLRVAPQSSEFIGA
Chain of Torsin-1A-interacting protein 1 (Homo sapiens) (Q5JTV8 whole entry, looked up): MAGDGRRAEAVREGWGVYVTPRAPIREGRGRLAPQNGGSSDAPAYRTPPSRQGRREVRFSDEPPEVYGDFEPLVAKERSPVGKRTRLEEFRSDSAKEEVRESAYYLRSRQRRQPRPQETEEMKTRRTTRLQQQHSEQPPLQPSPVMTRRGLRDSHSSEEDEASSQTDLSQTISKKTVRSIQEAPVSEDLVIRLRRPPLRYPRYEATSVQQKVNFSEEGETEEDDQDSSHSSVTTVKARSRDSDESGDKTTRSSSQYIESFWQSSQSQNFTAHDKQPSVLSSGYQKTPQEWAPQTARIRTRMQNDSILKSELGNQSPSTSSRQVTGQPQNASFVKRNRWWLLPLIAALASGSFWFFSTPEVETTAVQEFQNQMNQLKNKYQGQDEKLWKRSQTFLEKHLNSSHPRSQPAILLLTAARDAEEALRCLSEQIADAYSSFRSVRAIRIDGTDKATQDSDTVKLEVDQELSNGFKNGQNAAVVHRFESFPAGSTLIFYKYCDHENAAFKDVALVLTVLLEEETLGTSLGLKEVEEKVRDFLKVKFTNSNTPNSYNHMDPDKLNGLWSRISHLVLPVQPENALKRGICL
Chain of Follistatin-related protein 3 (Homo sapiens) (O95633 whole entry, looked up): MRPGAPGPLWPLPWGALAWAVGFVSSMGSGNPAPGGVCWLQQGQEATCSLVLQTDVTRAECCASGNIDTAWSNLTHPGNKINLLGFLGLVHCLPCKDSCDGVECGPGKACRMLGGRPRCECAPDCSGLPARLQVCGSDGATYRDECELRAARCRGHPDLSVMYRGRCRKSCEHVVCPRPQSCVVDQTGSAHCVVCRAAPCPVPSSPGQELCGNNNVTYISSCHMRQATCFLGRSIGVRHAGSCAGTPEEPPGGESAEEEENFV
Chain of Dickkopf-related protein 1 (Homo sapiens) (O94907 whole entry, looked up): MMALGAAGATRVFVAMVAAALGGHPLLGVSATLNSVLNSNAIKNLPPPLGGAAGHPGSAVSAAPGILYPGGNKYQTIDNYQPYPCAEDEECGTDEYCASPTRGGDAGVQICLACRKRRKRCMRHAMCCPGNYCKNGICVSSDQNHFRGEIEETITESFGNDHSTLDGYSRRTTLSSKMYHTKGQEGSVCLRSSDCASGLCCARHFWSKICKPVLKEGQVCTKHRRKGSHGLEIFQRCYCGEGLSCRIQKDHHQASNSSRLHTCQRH
Chain of Left-right determination factor 2 (Homo sapiens) (O00292 whole entry, looked up): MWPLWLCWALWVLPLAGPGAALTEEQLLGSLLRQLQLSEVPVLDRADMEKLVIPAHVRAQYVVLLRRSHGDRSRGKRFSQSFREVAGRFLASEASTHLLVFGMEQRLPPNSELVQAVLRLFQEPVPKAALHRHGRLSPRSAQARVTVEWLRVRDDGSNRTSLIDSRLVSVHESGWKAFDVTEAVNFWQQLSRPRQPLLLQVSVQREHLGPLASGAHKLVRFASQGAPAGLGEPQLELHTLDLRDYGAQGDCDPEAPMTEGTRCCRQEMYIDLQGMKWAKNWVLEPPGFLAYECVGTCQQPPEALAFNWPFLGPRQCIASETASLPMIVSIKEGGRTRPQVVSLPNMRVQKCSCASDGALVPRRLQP

| SMILES | composite z-score [1] | composite z-score [2] | composite z-score [3] | z-score [4] | composite z-score [5] | composite z-score [6] | composite z-score [7] | composite z-score [8] | composite z-score [9] | composite z-score [10] | composite z-score [11] | z-score [12] | composite z-score [13] | composite z-score [14] | composite z-score [15] | composite z-score [16] | composite z-score [17] | composite z-score [18] | composite z-score [19] | composite z-score [20] |
| --- | --- | --- | --- | --- | --- | --- | --- | --- | --- | --- | --- | --- | --- | --- | --- | --- | --- | --- | --- | --- |
| CC(C)N1CC=CC23O[C@@H]4C=CCCOC(=O)C4[C@H]2C(=O)N(C(C)CO)[C@@H]3C1=O (stereo not given in full) | 0.966 and -0.2 | 0.802 and -0.0438 | 1 and 0.404 | -1.6 (inactive) and -1.03 (inactive) | -0.858 and -0.457 | -0.132 and -0.547 | -1.71 and -0.693 | -1.66 and -0.676 | -2.56 and -0.647 | 0.644 and 1.35 | 0.163 and -0.9 | 0.179 and -0.144 | -1.4 and -1.42 | -0.302 and -0.271 | 0.269 and 0.224 | -0.26 and -0.152 | -0.138 and 0.0305 | 0.111 and -0.0784 | 1.62 and 0.0015 | -0.712 and -1.74 |
| CO[C@@H]1COC(=O)[C@H](Cc2ccccc2)NC(=O)CC=C[C@@H](C)[C@H](OC)COC(=O)[C@@H](C)NC(=O)CC=C[C@H]1C | 1.58 and 0.899 | -0.447 and -0.987 | -1.06 and -1.37 | -1.14 (inactive) and -1.29 (inactive) | 0.497 and 0.956 | 1.07 and 0.496 | 0.882 and 0.64 | 1.29 and 0.876 | 0.696 and 1.67 | 1.42 and 0.336 | 0.946 and 0.026 | -0.198 and 0.903 | 0.79 and 0.972 | -0.913 and -0.79 | -1.89 and -1.85 | -0.1 and -0.22 | -0.362 and -0.102 | -0.201 and -0.278 | 0.596 and -0.19 | -0.527 and -0.862 |
| CCOC(=O)c1ccc(NC(=O)O[C@H]2[C@H](OC(=O)Nc3ccccc3)[C@H](OC(=O)Nc3ccccc3)[C@@H](OC)O[C@@H]2CO)cc1 | 1.45 and 1.74 | 0.968 and 0.673 | 0.873 and 0.902 | -0.285 (inactive) and -0.997 (inactive) | 1.27 and 0.968 | 1.31 and 1.33 | 0.591 and 0.218 | 1.39 and 1.38 | 0.531 and 0.259 | 0.888 and 0.327 | 1.2 and 1.34 | -3.29 and -3.49 | 0.899 and 0.291 | 2 and 2.1 | 0.0672 and 0.407 | 0.0438 and -0.0417 | 0.113 and 0.337 | 0.576 and 0.978 | 1.74 and 1.88 | 1.86 and 2.87 |
| COC(=O)C1=C(C)N(Cc2ccccc2)[C@]23O[C@](C(=O)OC)(C(=O)N2[C@@H]1c1ccccc1)[C@H]1C(=O)N(C)C(=O)[C@H]13 | 0.626 and 0.336 | 0.0479 and 0.177 | -0.284 and -0.474 | -1.03 (inactive) and -1.27 (inactive) | 0.408 and 0.827 | 0.933 and 0.452 | 0.473 and 0.427 | 0.645 and 0.82 | 0.415 and 0.942 | -0.338 and 0.137 | 0.866 and 0.534 | -1.01 and 0.238 | 1.15 and 0.687 | 0.949 and -0.202 | 0.29 and -0.107 | -0.16 and -0.0165 | -0.237 and 0.165 | -0.108 and -0.0008 | 0.384 and 0.73 | 0.0312 and -0.0037 |
| C=CC[C@@H](O)c1ccc(OCCO)cc1 | 0.153 and 0.572 | -0.458 and -0.292 | 0.644 and 0.889 | -1.87 (inactive) and -2.09 (inactive) | -0.906 and -0.929 | 0.512 and -0.567 | -0.798 and -1.61 | 0.132 and -0.565 | -0.751 and -1.58 | -0.911 and -1.46 | -1.68 and -0.85 | 1.71 and 1.54 | -0.301 and -1.81 | -1 and -1.27 | -0.166 and -0.74 | -0.184 and -0.247 | -0.138 and -0.0626 | -0.435 and -0.201 | 0.141 and -0.598 | -0.416 and 1.32 |
